# Results filed as inconclusive are left out. Activity calls are given as the source filed them. Unless noted, calls follow the shape of the full dose curve.
# Molecular target: Progesterone receptor (Homo sapiens) (UniProt P06401)
# Assay: qHTS assay to identify small molecule agonists of the progesterone receptor (PR) signaling pathway (AID 1346784); also: nearly all actives have a fitted effect of over 30% in size; also: potency is read from the fitted curve at half-maximal effect
# Settings: PR-UAS-bla HEK293T, beta-lactamase FRET ratio, 16 h; series mostly up to 92.4 µM; activation: at the top concentration
# Procedure, shortened: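 Compounds were tested for PR agonism in HEK 293T cells bearing a beta-lactamase gene under UAS control. Treatment lasted 16 hr at 37C; signal came from fluorescence of a FRET substrate.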
# % is scaled to controls: 0 for no effect and ±100 for the full control effect.
# Progesterone receptor (Homo sapiens), sequence (P06401 whole entry, looked up): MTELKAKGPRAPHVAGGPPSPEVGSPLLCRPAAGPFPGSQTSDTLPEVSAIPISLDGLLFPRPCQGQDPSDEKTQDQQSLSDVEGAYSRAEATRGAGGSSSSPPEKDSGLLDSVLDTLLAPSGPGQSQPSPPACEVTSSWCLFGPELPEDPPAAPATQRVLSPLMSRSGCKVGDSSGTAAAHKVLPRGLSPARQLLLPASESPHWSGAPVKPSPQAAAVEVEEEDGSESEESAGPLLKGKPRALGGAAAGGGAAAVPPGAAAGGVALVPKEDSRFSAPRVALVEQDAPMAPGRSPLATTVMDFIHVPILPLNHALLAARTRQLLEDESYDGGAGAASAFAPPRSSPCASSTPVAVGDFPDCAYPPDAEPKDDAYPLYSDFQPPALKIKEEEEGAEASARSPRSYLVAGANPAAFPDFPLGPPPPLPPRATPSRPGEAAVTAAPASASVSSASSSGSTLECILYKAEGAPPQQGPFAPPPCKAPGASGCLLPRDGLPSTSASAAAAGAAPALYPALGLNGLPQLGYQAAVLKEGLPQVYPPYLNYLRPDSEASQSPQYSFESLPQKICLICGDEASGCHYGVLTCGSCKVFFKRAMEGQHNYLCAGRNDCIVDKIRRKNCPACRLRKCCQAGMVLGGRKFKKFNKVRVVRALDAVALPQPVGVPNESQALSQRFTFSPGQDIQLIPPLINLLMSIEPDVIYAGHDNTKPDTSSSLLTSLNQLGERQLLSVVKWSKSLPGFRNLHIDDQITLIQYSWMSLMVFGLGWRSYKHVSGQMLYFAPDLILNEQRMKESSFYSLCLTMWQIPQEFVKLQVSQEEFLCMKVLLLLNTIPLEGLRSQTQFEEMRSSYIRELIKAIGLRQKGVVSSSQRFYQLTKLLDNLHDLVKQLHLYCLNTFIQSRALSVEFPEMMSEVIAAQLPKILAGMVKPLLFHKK
SMILES,activation,Potency
O=C(CCS)OCC(COC(=O)CCS)(COC(=O)CCS)COC(=O)CCS,-1.05% (inactive),
C/C(C=O)=C\c1ccccc1,-0.379% (inactive),
O=C(O)CCS,0.331% (inactive),
CC1C(C)(C)C2=C(C(=O)CCC2)C1(C)C (stereo not drawn),-2.68% (inactive),
CC(C)CC(O)CC(C)C,-1.25% (inactive),
CCCCCc1ccco1,0.499% [at 42.5 µM] (inactive),
NC(=O)c1ccccc1[N+](=O)[O-],0.0249% (inactive),
O=C(O)c1cccc(C[C@@H]2COc3ccc(OCc4nc5cc(F)ccc5s4)cc3[C@@H]2O)c1,0.853% (inactive),
CCCCCC,-1.3% (inactive),
CC(C)(C(=O)c1cccnc1)c1cccnc1,-0.052% [at 42.5 µM] (inactive),
Cc1cc(CCC(=O)OCCOCCOCCOC(=O)CCc2cc(C)c(O)c(C(C)(C)C)c2)cc(C(C)(C)C)c1O,4.23% (inactive),
O=C(O)CO,0.728% (inactive),
O=C(O)CCC(=O)OC[C@@H](NC(=O)C(Cl)Cl)[C@H](O)c1ccc([N+](=O)[O-])cc1,1.97% [at 42.5 µM] (inactive),
Nc1ccc(N=Nc2ccc(N)cc2)cc1,-1.14% [at 42.5 µM] (inactive),
CC(C)(C)CCCCCCOC(=O)c1ccccc1C(=O)OCCCCCCC(C)(C)C,-0.0081% (inactive),
CC(C)C(=O)OCCOc1ccccc1,-1.06% (inactive),
CCCCCCCCCCCCCCN(C)C,,738 nM (active)
BrC(Br)C(Br)Br,-1.94% (inactive),
COc1cc(NS(=O)(=O)c2ccc(N)cc2)nc(C)n1,-0.0186% [at 42.5 µM] (inactive),
COc1ccc(CCN(C)CCCN2CCc3cc(OC)c(OC)cc3CC2=O)cc1OC,8.38% [at 42.5 µM] (inactive),

SMILES,activation,Potency
O=NN(CCCl)C(=O)NCCCl,-1.59% [at 42.5 µM] (inactive),
O=C(Nc1ccc(C(=O)O)c(O)c1)c1ccccc1,2.93% [at 42.5 µM] (inactive),
C=C(C)C(=O)OCCC(F)(F)C(F)(F)C(F)(F)C(F)(F)C(F)(F)C(F)(F)F,-2.35% (inactive),
CCN(CC)CCOc1ccccc1C(=O)CCc1ccccc1,-7.69% [at 42.5 µM] (inactive),
CC(C)COC(=O)COc1cc(Cl)c(Cl)cc1Cl,1.55% (inactive),
CCOCCC(=O)OCC,1.19% (inactive),
O=C(O)c1cc(Cl)cc(Cl)c1O,3.9% (inactive),
CC(O)Cn1cnc2c1c(=O)n(C)c(=O)n2C (stereo not drawn),-0.722% [at 42.5 µM] (inactive),
COC(=O)CC(C(C)=O)C(=O)OC (stereo not drawn),-0.449% (inactive),
CCc1ccc(C)cc1,2.07% (inactive),
Cc1ccc(NC(=O)N(C)C)cc1NC(=O)N(C)C,-4.7% (inactive),
O=C(O)c1ccc(O)cc1O,1.94% (inactive),
OCC(CO)n1cnc(-c2ccc(F)cc2)c1-c1ccnc(Oc2ccccc2)n1,-7.76% (inactive),
CC(=O)Oc1cccc(O)c1,-0.0074% [at 42.5 µM] (inactive),
CC(C)c1ccc(C#N)cc1,-2.7% (inactive),
N[C@@H](Cc1cc(I)c(O)c(I)c1)C(=O)O,0.312% [at 42.5 µM] (inactive),
CSSc1ccoc1C,-0.152% (inactive),
CNc1c2c(nn1C)CCCC2,-1.69% [at 42.5 µM] (inactive),
ClC1=C(Cl)C1(Cl)Cl,0.307% (inactive),

# Molecular target: Progesterone receptor (Homo sapiens) (UniProt P06401)
# Assay: qHTS assay to identify small molecule antagonists of the progesterone receptor (PR) signaling pathway (AID 1346795; active = well fitted inhibition curve with a large enough effect in the signal ratio in the repeat runs, not every such curve was filed as active; the % refers to the signal ratio)
# Settings: PR-UAS-bla HEK293T, beta-lactamase FRET ratio, 16 h; series mostly up to 92.4 µM; activity change, negative = inhibition: at the top concentration
# Procedure, shortened: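 In HEK293T cells bearing the PR-UAS-bla reporter, compound effects on promegestone-driven (1 nM) beta-lactamase expression are assessed after 16 hr using a fluorescent FRET substrate incubated 2 hr at room temperature.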
row,SMILES,"activity change, negative = inhibition"
1,O=C(CCS)OCC(COC(=O)CCS)(COC(=O)CCS)COC(=O)CCS,14.4% (inactive)
2,C/C(C=O)=C\c1ccccc1,5.89% (inactive)
3,O=C(O)CCS,-0.366% (inactive)
4,CC1C(C)(C)C2=C(C(=O)CCC2)C1(C)C (stereo not drawn),-4.61% (inactive)
5,CC(C)CC(O)CC(C)C,0.229% (inactive)
6,CCCCCc1ccco1,-14.6% [at 42.5 µM] (inactive)
7,NC(=O)c1ccccc1[N+](=O)[O-],-0.243% (inactive)
8,O=C(O)c1cccc(C[C@@H]2COc3ccc(OCc4nc5cc(F)ccc5s4)cc3[C@@H]2O)c1,2.16% (inactive)
9,CCCCCC,2.5% (inactive)
10,CC(C)(C(=O)c1cccnc1)c1cccnc1,3.66% [at 42.5 µM] (inactive)
11,Cc1cc(CCC(=O)OCCOCCOCCOC(=O)CCc2cc(C)c(O)c(C(C)(C)C)c2)cc(C(C)(C)C)c1O,-6.68% (inactive)
12,O=C(O)CO,5.6% (inactive)
13,O=C(O)CCC(=O)OC[C@@H](NC(=O)C(Cl)Cl)[C@H](O)c1ccc([N+](=O)[O-])cc1,8.7% [at 42.5 µM] (inactive)
14,Nc1ccc(N=Nc2ccc(N)cc2)cc1,-14.8% [at 42.5 µM] (inactive)
15,CC(C)(C)CCCCCCOC(=O)c1ccccc1C(=O)OCCCCCCC(C)(C)C,8.22% (inactive)
16,CC(C)C(=O)OCCOc1ccccc1,10.3% (inactive)
17,CCCCCCCCCCCCCCN(C)C,5.91% [at 18.9 µM] (inactive)
18,BrC(Br)C(Br)Br,1.93% (inactive)
19,COc1cc(NS(=O)(=O)c2ccc(N)cc2)nc(C)n1,0.219% [at 42.5 µM] (inactive)
20,COc1ccc(CCN(C)CCCN2CCc3cc(OC)c(OC)cc3CC2=O)cc1OC,-1.08% [at 42.5 µM] (inactive)

row,SMILES,"activity change, negative = inhibition"
1,O=NN(CCCl)C(=O)NCCCl,9.06% [at 42.5 µM] (inactive)
2,O=C(Nc1ccc(C(=O)O)c(O)c1)c1ccccc1,-6.47% [at 42.5 µM] (inactive)
3,C=C(C)C(=O)OCCC(F)(F)C(F)(F)C(F)(F)C(F)(F)C(F)(F)C(F)(F)F,13.3% (inactive)
4,CCN(CC)CCOc1ccccc1C(=O)CCc1ccccc1,-7.36% [at 42.5 µM] (inactive)
5,CC(C)COC(=O)COc1cc(Cl)c(Cl)cc1Cl,-4.92% (inactive)
6,CCOCCC(=O)OCC,2.15% (inactive)
7,O=C(O)c1cc(Cl)cc(Cl)c1O,-1.27% (inactive)
8,CC(O)Cn1cnc2c1c(=O)n(C)c(=O)n2C (stereo not drawn),8.91% [at 42.5 µM] (inactive)
9,COC(=O)CC(C(C)=O)C(=O)OC (stereo not drawn),9.78% (inactive)
10,CCc1ccc(C)cc1,10.5% (inactive)
11,Cc1ccc(NC(=O)N(C)C)cc1NC(=O)N(C)C,1.34% (inactive)
12,O=C(O)c1ccc(O)cc1O,1.06% (inactive)
13,OCC(CO)n1cnc(-c2ccc(F)cc2)c1-c1ccnc(Oc2ccccc2)n1,-21.2% (inactive)
14,CC(=O)Oc1cccc(O)c1,0.438% [at 42.5 µM] (inactive)
15,CC(C)c1ccc(C#N)cc1,3.98% (inactive)
16,N[C@@H](Cc1cc(I)c(O)c(I)c1)C(=O)O,-1.39% [at 42.5 µM] (inactive)
17,CSSc1ccoc1C,5.73% (inactive)
18,CNc1c2c(nn1C)CCCC2,-0.377% [at 42.5 µM] (inactive)
19,ClC1=C(Cl)C1(Cl)Cl,5.9% (inactive)

# Source: PubChem BioAssay (Tox21)
